Results on 38 compounds are retold here after PubChem BioAssay AID588849 (Broad Institute, 2011).

Structures are written as SMILES. Potency and affinity values are given separately. The source made the active and inactive calls. Where a call stands in place of a potency, no number is given. No rule for the calls is given here.

The experiment deals with CAAX prenyl protease 2 (Homo sapiens) (UniProt Q9Y256). As to the kind of experiment: inhibition of Ras-converting CAAX protease Rce1 – biochemical, yeast membranes, quenched-peptide fluorescence, cherry-pick, dose response (AID 588849). Particulars: yeast membrane fractions expressing human Rce1, quenched-peptide fluorescence, 4 h; series mostly up to 10 µM.
Chain of CAAX prenyl protease 2 (Homo sapiens) (Q9Y256 whole entry, looked up): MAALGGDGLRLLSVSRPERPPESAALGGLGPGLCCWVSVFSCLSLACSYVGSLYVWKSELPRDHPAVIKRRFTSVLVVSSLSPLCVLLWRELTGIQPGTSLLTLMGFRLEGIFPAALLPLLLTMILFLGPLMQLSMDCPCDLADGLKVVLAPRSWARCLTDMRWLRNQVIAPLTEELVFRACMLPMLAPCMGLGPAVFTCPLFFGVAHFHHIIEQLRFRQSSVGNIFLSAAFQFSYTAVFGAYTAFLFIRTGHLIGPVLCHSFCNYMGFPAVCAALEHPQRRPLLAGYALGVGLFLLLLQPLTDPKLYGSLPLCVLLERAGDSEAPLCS
Take `c1ccc(-n2nnnc2SCc2cn3cccnc3n2)cc1`: the outcome was inactive.
The same measure for `CN1CCN(C(=O)c2ccc(-c3cccs3)s2)CC1`: “inactive”; for `COc1ccc(C(C(=O)NC2CCCCC2)N(C(=O)c2snc(C(N)=O)c2N)c2ccc(OC)cc2OC)cc1` (stereo not drawn): “inactive”.
The same measure for `O=S(=O)(c1ccccc1)c1cnn2c(C(F)(F)F)cc(-c3ccc(F)cc3)nc12`: “inactive”; for `C=C(C)C1(O)OC(=O)C=C1OC` (stereo not drawn): “inactive”.
The same measure for `O=S(=O)(c1ccccc1)c1nc(-c2ccco2)oc1N1CCCCC1`: “inactive”; for `C/C(=N\NC(=O)c1ccc(Br)cc1)c1cccc(NC(=O)c2cccnc2)c1`: “inactive”; for `Cc1ccc(-c2cc(C)nc3nc(N)nn23)cc1`: “inactive”.
As for `CCN1CCN(CC(O)COc2ccc3c(C)cc(=O)oc3c2)CC1` (stereo not drawn), the result was inactive.
In the case of `Oc1c(N=NC(=S)Nc2ccccc2F)c2ccccc2n1Cc1ccccc1Cl`, the result was inactive.
With `CCC(C)Sc1cc(-c2nc3ccccn3c2NC2CCCCC2)ccc1OC` (stereo not drawn), the compound was called inactive.
With `CC(=O)c1c(O)cc(O)c(C(C)=O)c1O`, the compound was called inactive.
The same measure for `Cc1cc(C)n2nc(CC(=O)NNC(=O)c3ccc(N(C)C)cc3)nc2n1`: “inactive”; for `Cn1c(CN2CCOCC2)c(C#N)c2ccccc21`: “inactive”; for `Nc1nonc1-n1nnc(C(=O)N/N=C/c2cccc(Cl)c2)c1CSc1ccc(Cl)cc1`: “inactive”.
The same measure for `CCOc1ccc(OCC)c(NC(=O)c2nnn(CC(=O)Nc3cc(C)cc(C)c3)c2N)c1`: “inactive”.
The same measure for `COCCNc1nc(N)c([N+](=O)[O-])c(N2CCCCCC2)n1`: “inactive”; for `CC1(c2nnc(-c3cccc(Cl)c3)o2)CC(c2cccc(F)c2)=NO1` (stereo not drawn): “inactive”.
With `O=C(CN1C(=O)/C(=C\c2cccc(Br)c2)Oc2ccccc21)NCC1CCCO1` (stereo not drawn), the outcome was inactive.
The same measure for `COc1ccc(-c2c(-c3ccsc3)oc3ccc(N4CCOCC4)cc23)cn1`: “inactive”; for `COC(C/C=C/C(=O)[C@H](C)OCc1ccccc1)OC`: “inactive”; for `Nc1nonc1-n1nnc(C(=O)N/N=C/c2ccoc2)c1CSc1ccccc1`: “inactive”.
The same measure for `O=C(C1=C[C@@H](C2CC2)C[C@@H](OCc2ccc(CO)cc2)O1)N1CCN(Cc2ccccc2)CC1`: “inactive”; for `N=c1c2c(ncn1Cc1ccco1)Oc1ccc3ccccc3c1C2c1ccccc1` (stereo not drawn): “inactive”; for `Cc1c(C)c2ccc(OC(C)C(=O)NCCCN3CCOCC3)c(C)c2oc1=O` (stereo not drawn): “inactive”.
`O=C(NCC1CC1)c1ccc(Nc2nc3ccc(Br)cc3[nH]2)cc1`: the compound was classed as inactive.
As for `c1ccc(CNc2nc(N3CCN(Cc4ccccc4)CC3)nc3ccccc23)cc1`, the call was inactive.
The same measure for `CSc1ccc(C(=O)C2CCCN(C(=O)c3cccnc3SC)C2)cc1` (stereo not drawn): “inactive”; for `CC(=O)C(C)Oc1ccc2c3c(c(=O)oc2c1)CCCC3` (stereo not drawn): “inactive”; for `COc1ccc(Cl)cc1C(=O)Nc1ccc2c(c1)OCO2`: “inactive”.
The same measure for `CC1=NN(c2ccccc2)C(=O)/C1=C\c1ccc(Br)s1`: “inactive”; for `CC(C)CNC(=O)Nc1ccc(F)c(Cl)c1`: “inactive”.
The same measure for `CCOc1ccccc1CNC(=O)c1cc2occc2n1C`: “inactive”; for `CC(=O)c1ccc(-c2ccc(C(=O)N3CCC(C(N)=O)CC3)o2)cc1`: “inactive”; for `COc1cccc(NC(=O)Nc2cccn(Cc3ccc(C)cc3)c2=O)c1`: “inactive”.
Regarding `COc1ccc(CC(=O)OCC(=O)Nc2ccc(Br)cc2)cc1`, the compound was called inactive.
The same measure for `O=C(Nc1ccccc1)n1ccc(-c2ccc(-n3ccnc3)cc2)n1`: “inactive”; for `CC1CCN(C(=O)C2CCN(S(=O)(=O)c3ccc(-n4cnnn4)cc3)CC2)CC1`: “inactive”.
